{"source": "PubChem BioAssay (NCI)", "note": "Compounds without any hit were thinned out: in the full panel of roughly 83,000, 20% have a hit.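 Cell lines were cultured in 96-well plates, exposed to a single compound concentration, and assessed for percent growth 48 hours later.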 Unmarked numbers belong to inactive results. Active and inactive are the calls of the source. How the source made its calls: active means growth percent below 10; inactive means the rest."}
{"test_system": "MDA-MB-468 breast", "assay": "NCI-60 one-dose screen, 48 h (100 = growth as untreated, 0 = no growth, -100 = all killed)", "settings": "10 µM unless noted"}
{"smiles": "NC1CCN(c2nc(Nc3cccc(C(F)(F)F)c3)c3c(=O)[nH]ccc3n2)CC1", "growth": "-77.2% (active)"}
{"smiles": "CSc1nc(NCCCNc2ccnc3cc(Cl)ccc23)cc(-c2ccccc2)n1", "growth": "11.3%"}
{"smiles": "NC(=O)/C=C/C(=O)c1c(Cl)cccc1Cl", "growth": "-83.5% (active)"}
{"smiles": "COC(=O)[C@H]1CCCN1C(=O)[C@H]1CCCN1C(=O)[C@H](Cc1c[nH]c2ccccc12)NC(=S)Nc1cc(C(F)(F)F)cc(C(F)(F)F)c1", "growth": "61%"}
{"smiles": "CC1CCC2(C(=O)O)CCC3(C)C(=CCC4C5(C)CCC(O)C(C)(C)C5CCC43C)C2C1C", "note": "(stereo not given)", "growth": "24.5%"}
{"smiles": "CCCCCCCCN(CCCCCCCC)CC(O)c1cc(Cl)ccc1OC", "note": "(stereo not given)", "growth": "32.6%"}
{"smiles": "Clc1cccc(/C=N/Nc2nc(N/N=C/c3cccc(Cl)c3)nc(N3CCCCC3)n2)c1", "growth": "76.3%"}
{"smiles": "c1cc2ccc3cc2cc1CNCCOCCNCc1ccc2ccc(cc2c1)CNCCOCCNC3", "growth": "-68% (active)"}
{"smiles": "Cc1c(CC(=O)OCCO)cc(-c2ccc(Cl)cc2)n1-c1ccccc1", "growth": "89.1%"}
{"smiles": "C=C1C(=O)O[C@H]2[C@H]1CC/C(COC(=O)c1cccnc1N)=C\\CC[C@@]1(C)O[C@@H]21", "growth": "14.8%"}
{"smiles": "CCN(CC)S(=O)(=O)c1ccc(-c2nc(C(Cl)Cl)nc3cc(-c4ccc(F)cc4)nn23)cc1", "growth": "-31.9% (active)"}
{"smiles": "COC(=O)CNc1nc(N(C)O)nc(N(C)O)n1", "growth": "30.6%"}
{"smiles": "O=C(CSc1nc2ccccc2c(=O)n1-c1ccc(Cl)cc1)N/N=C/c1ccc(Oc2ccc(Cl)cc2)cc1", "growth": "-18.6% (active)"}
{"smiles": "C[C@@H]1C[C@H](N)C[C@H](c2ccncc2NC(=O)c2ccc(F)c(-c3c(F)cccc3F)n2)C1", "growth": "22.3%"}
{"smiles": "CN(CC(=O)O)c1ccc(/C=C/c2ccnc3ccccc23)cc1", "growth": "-0.654% (active)"}
{"smiles": "Oc1c(N=Nc2nn[nH]n2)ccc2ccccc12", "growth": "85.3%"}
{"smiles": "Nc1cccc(Cl)c1N", "growth": "-21.1% (active)"}
{"smiles": "CCN1C(=O)/C(=c2\\sc3n(c2=O)C2C(NN=3)N(CC)C(=S)N2CC)c2ccccc21", "note": "(stereo not given)", "growth": "104%"}
{"smiles": "CCOC(=O)C1=C(C)N2C(=NC3=C(CCCC/C3=C\\c3cc(OC)c(OC)c(OC)c3)C2c2cc(OC)c(OC)c(OC)c2)S1", "note": "(stereo not given)", "growth": "25.2%"}
{"smiles": "Cc1cc(N/N=C/c2nc(-c3ccc(Cl)cc3)oc2C)c2cc(Br)ccc2n1", "growth": "-36.6% (active)"}
{"smiles": "Cn1ncc2c(Nc3ccc(Br)cc3)nc(Nc3ccc(Br)cc3)nc21", "growth": "51.4%"}
{"smiles": "COc1ccc(Cl)c([N+](=O)[O-])c1", "growth": "99.9%"}
{"smiles": "COc1cc(-c2nc3cc(Cl)c(Cl)cc3[nH]2)ccc1OCC(=O)N=Nc1c(O)[nH]c2ccc([N+](=O)[O-])cc12", "growth": "4.59% (active)"}
{"smiles": "C=C1C(=O)O[C@H]2[C@H]1CC/C(COC(=O)CCCc1c[nH]c3ccccc13)=C\\CC[C@@]1(C)O[C@@H]21", "growth": "23.1%"}
{"smiles": "CCN(CC)CC(O)CNc1ccnc2cc(Cl)c(Cl)cc12", "note": "(stereo not given)", "growth": "83.5%"}
{"smiles": "CCOC(=O)C1=C(CCl)NC(=O)NC1c1ccc2c(c1)OCO2", "note": "(stereo not given)", "growth": "-1.1% (active)"}
{"smiles": "CCOC(=O)c1csc(-c2ccc(COC(=O)c3ccccc3)o2)n1", "growth": "115%"}
{"smiles": "CCCCCCCCCCCCC[N+](C)(C)Cc1ccccc1", "growth": "-25.3% (active)"}
{"smiles": "O=C1OC(c2ccc(-c3ccccc3)cc2)=C/C1=C/c1c2ccccc2cc2ccccc12", "growth": "90.2%"}
{"smiles": "O=C(c1c(F)ccc(NS(=O)(=O)N2CC[C@@H](F)C2)c1F)c1c[nH]c2ncc(-c3cnc(C4CC4)nc3)cc12", "growth": "54.7%"}
{"smiles": "COc1cccc(-c2nn(-c3ccccc3)cc2-c2ccnc(NCCCNS(=O)(=O)c3ccc(Br)cc3)c2)c1", "growth": "35.5%"}
{"smiles": "COc1cc([C@@H]2c3cc4c(cc3C(OC3O[C@@H]5COC(C)O[C@H]5[C@H](O)[C@H]3O)C3COC(=O)[C@@H]32)OCO4)cc(OC)c1O", "note": "(stereo not given in full)", "growth": "-31% (active)"}
{"smiles": "Clc1ccc2c(NCCNc3nc(-c4ccccc4)cc(-c4ccccc4)n3)ccnc2c1", "growth": "-53.8% (active)"}
{"smiles": "Cc1ccc(/C=C2\\CN(C(=O)C(Cl)Cl)C/C(=C\\c3ccc(C)cc3)C2=O)cc1", "growth": "-65.9% (active)"}
{"smiles": "NS(=O)(=O)c1ccc(CCn2c(SCC(=O)N/N=C/c3cc4ccccc4[nH]3)nc3ccccc3c2=O)cc1", "growth": "60.2%"}
{"smiles": "CC(C)(C)CC1(C)NC(=O)NC1=O", "note": "(stereo not given)", "growth": "96.1%"}
{"smiles": "C=C1C(=O)O[C@H]2[C@H]1CC/C(COC(=O)NCc1ccc(OC)cc1)=C\\CC[C@@]1(C)O[C@@H]21", "growth": "27.7%"}
{"smiles": "CCOC(=O)c1c2c(n3ccc(NC(=O)CCN(CC)CC)cc13)C(=O)c1ncccc1C2=O", "growth": "81.7%"}
{"smiles": "CC(=O)OCCCCN1C=C/C(=C\\C(=O)n2ccc3ccccc32)c2ccccc21", "growth": "98.4%"}
{"smiles": "Cc1ccc(-c2cc(-c3ccc(C)cc3)nc(N3CCN(CCNc4ccnc5cc(Cl)ccc45)CC3)n2)cc1", "growth": "36.4%"}
